Measured values published in PubChem BioAssay (EPA / NIEHS).
Active and inactive are the calls of the source. Rule for the calls: active = hit-call score of the fitted dose curve at least 0.9, where 1 is the maximum; inactive = score below 0.9.

Target: Aryl hydrocarbon receptor (Homo sapiens) (UniProt P35869)
Assay: ATG_Ahr_CIS: Attagene CIS-FACTORIAL HepG2 Assay for human Aryl Hydrocarbon Receptor (Ahr) (AID 2282930)
Conditions: HepG2 AhR cis-factorial reporter transcription; actives raise or lower the signal
Experimental: ATG_CIS is a cell-based, multiplexed-readout assay that uses HepG2, a human liver cell line, with measurements taken at 24 hours after chemical dosing in a 24-well plate.ATG_Ahr_CIS is one of 52 assay component(s) measured or calculated from the ATG_CIS assay. It is designed to make measurements of mRNA induction, a form of inducible reporter, as detected with fluorescence intensity signals by Reverse transcription polymerase chain reaction (RT-PCR) and Capillary electrophoresis technology.Data from the assay component ATG_Ahr_CIS was analyzed into 1 assay endpoint. This assay endpoint, ATG_Ahr_CIS, was analyzed with bidirectional fitting relative to DMSO as the negative control and baseline of activity. Using a type of inducible reporter, measures of mRNA for gain or loss-of-signal activity can be used to understand the reporter gene at the transcription factor-level as they relate to the gene AHR. Furthermore, this assay endpoint can be referred to as a primary readout, because this assay has produced multiple assay endpoints where this one serves a reporter gene function. To generalize the intended target to other relatable targets, this assay endpoint is annotated to the dna binding intended target family, where the subfamily is basic helix-loop-helix protein.
Human liver HepG2 cells are transiently transfected with multiple reporter transcription units (MRTUs) in 6-well plates using FuGene 6 reagent (Roche; 3 ml FuGene/1 mg DNA). The MRTU constructs are regulated by a cis-regulating element (promoter). […] A major difference between the CIS and TRANS system is that in CIS activities of endogenous TFs are measured, whereas the TRANS assay evaluates changes in activities of exogenous, chimeric NR-Gal4 proteins. […] At the end of 24 hour incubation, total RNA was isolated using TriZol reagent (Invitrogen). The isolated RNA is then reverse-transcribed using oligo(dT) primer and Mo-MLV reverse transcriptase (Invitrogen) with DNAse I (Ambion) treatment for 30 min. The one-tenth of the produced cDNA was amplified by PCR using Taq DNA polymerase (Invitrogen) and two reporter sequence-specific primers. The PCR products were fluorescently labeled by primer extension with 6-arboxyfluorescein (6-FAM) 5'-labeled reporter sequence-specific primer (2 min at 95 C, 20 s at 68 C and 10 min at 72 C) and these products were digested with 5U of HpaI (New England Biolabs) for 2h at 37 C. […] The raw capillary electrophoresis data was processed using Attagraph software (Attagene).

Sequence of Aryl hydrocarbon receptor (Homo sapiens) (P35869 whole entry, looked up): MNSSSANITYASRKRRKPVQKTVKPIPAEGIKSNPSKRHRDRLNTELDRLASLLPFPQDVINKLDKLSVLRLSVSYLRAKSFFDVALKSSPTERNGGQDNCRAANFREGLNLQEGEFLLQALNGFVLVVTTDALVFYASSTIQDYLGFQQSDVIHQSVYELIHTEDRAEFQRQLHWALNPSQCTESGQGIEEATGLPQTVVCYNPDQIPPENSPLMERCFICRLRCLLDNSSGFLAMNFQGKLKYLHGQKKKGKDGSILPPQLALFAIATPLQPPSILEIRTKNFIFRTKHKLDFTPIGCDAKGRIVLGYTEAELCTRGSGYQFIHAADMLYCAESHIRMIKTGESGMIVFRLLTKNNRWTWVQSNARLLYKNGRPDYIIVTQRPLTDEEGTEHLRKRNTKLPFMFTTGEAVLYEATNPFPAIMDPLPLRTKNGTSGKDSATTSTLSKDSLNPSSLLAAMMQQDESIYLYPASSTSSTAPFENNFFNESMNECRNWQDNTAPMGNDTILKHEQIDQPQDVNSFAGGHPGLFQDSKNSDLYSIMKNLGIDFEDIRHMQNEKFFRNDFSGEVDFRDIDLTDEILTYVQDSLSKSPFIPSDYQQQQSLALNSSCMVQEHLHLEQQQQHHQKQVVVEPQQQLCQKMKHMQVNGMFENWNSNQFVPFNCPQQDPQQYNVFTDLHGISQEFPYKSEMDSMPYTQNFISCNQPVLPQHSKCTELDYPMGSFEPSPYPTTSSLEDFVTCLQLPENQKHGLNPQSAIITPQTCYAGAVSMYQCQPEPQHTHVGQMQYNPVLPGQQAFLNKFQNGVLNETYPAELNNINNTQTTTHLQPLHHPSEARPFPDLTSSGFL

| Structure (SMILES) | outcome | AC50 |
| --- | --- | --- |
| CC1(C)S[C@@H]2[C@H](NC(=O)[C@H](N)c3ccccc3)C(=O)N2[C@H]1C(=O)O | inactive | – |
| COc1ccccc1OCC(O)CO (stereo not given) | inactive | – |
| CN(C)CCCN1c2ccccc2CCc2ccc(Cl)cc21 | inactive | – |
| F[B-](F)(F)F | inactive | – |
| CC1=NN(c2cc(Cl)c(S(=O)(=O)O)cc2Cl)C(=O)C1N=Nc1ccc(S(=O)(=O)O)cc1 (stereo not given) | inactive | – |
| O=C(O)c1cc(Cl)cc(Cl)c1O | – | 79 µM (active) |
| C1=CCC=C1 | inactive | – |
| OCCN(CCO)c1cccc(Cl)c1 | inactive | – |
| C[C@H]1C[C@H]2[C@@H]3CCC4=CC(=O)C=C[C@]4(C)[C@@]3(F)[C@@H](O)C[C@]2(C)[C@@]1(O)C(=O)CO | – | 44.6 µM (active) |
| CN(C)CCC(c1ccc(Cl)cc1)c1ccccn1 (stereo not given) | inactive | – |
| Cc1cccnc1 | inactive | – |
| Cc1cc(C)c(S(=O)(=O)O)cc1N=Nc1cc(S(=O)(=O)O)c2ccccc2c1O | – | 42.4 µM (active) |
| CC1=C(CC(=O)O)c2cc(F)ccc2/C1=C\c1ccc(S(C)=O)cc1 (stereo not given) | – | 3.48 µM (active) |
| COC(=O)c1ccccc1 | inactive | – |
| CN(C)c1ccc(C(c2ccccc2)c2ccc(N(C)C)cc2)cc1 | inactive | – |
| CC(C)(Oc1ccc(Cl)cc1)C(=O)O | inactive | – |
| CCCN[C@H]1CCc2nc(N)sc2C1 | inactive | – |
| COc1ccc2ccccc2c1 | inactive | – |
| CC(O)(P(=O)(O)O)P(=O)(O)O | inactive | – |
| CCCCCCCCCCC1CO1 (stereo not given) | inactive | – |
| Nc1ccc(S(=O)(=O)Nc2cnc3ccccc3n2)cc1 | inactive | – |
| Oc1ccc(Oc2ccccc2)cc1 | inactive | – |
| C[Si](C)(C)O[Si](C)(C)O[Si](C)(C)C | inactive | – |
| O=C(C1CCCCC1)N1CC(=O)N2CCc3ccccc3C2C1 (stereo not given) | – | 27.8 µM (active) |
| CCCCCCCCCCCCCC | inactive | – |
| CC/C=C\CC1=C(C)CCC1=O | inactive | – |
| CC1=C(CC=O)C(C)(C)CCC1 | inactive | – |
| CC(C)(C)NC(=O)[C@@H]1CN(Cc2cccnc2)CCN1C[C@@H](O)C[C@@H](Cc1ccccc1)C(=O)N[C@H]1c2ccccc2C[C@H]1O | – | 57.2 µM (active) |
| CC(C)n1c(/C=C/[C@@H](O)C[C@@H](O)CC(=O)O)c(-c2ccc(F)cc2)c2ccccc21 | – | 51.7 µM (active) |
| CCCCn1cc[n+](C)c1 | inactive | – |
